About 83,000 compounds went through this panel and 20% of them were active in at least one assay; those are over-represented in the sample as a whole.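 A percent growth of 40 corresponds to 60% growth inhibition; 0 means no net growth; -100 means all cells died. Active threshold: below 10.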 Calls of active or inactive are those of the source.
tested on: HL-60(TB) leukemia; experiment: NCI-60 one-dose screen, 48 h (100 = growth as untreated, 0 = no growth, -100 = all killed); details: 10 µM unless noted

Question: With `O=C(OCCCCOC(=O)n1cnc2ccccc21)n1cnc2ccccc21` as the compound, how does the growth read?
Answer: 104% (inactive)

Question: With `Cc1cc2nc(CC(=O)c3ccccc3)c(=O)[nH]c2cc1C` as the compound, how does the growth read?
Answer: 103% (inactive)

Question: For `COc1cc(-c2nc3nc4sc(C)c(C)c4c(=O)n3[nH]2)cc(OC)c1OC`, which growth is on record?
Answer: 80.7% (inactive)

Question: For `O=C(/C=C/c1cc2ccccc2[nH]c1=O)c1ccc2c(c1)OCO2`, which growth is on record?
Answer: 79% (inactive)

Question: Which growth does the source give for `c1ccc2nc(N3CCOCC3)c(N3CCCCC3)nc2c1` here?
Answer: 98.9% (inactive)

Question: Which growth does the source give for `Nc1ccc(-c2ccc(N)c(S(=O)(=O)O)c2)cc1S(=O)(=O)O` here?
Answer: 91.4% (inactive)

Question: With `CN(C)c1ccc(-c2ccc(-c3ccc(C(=N)N)cn3)o2)cc1` as the compound, how does the growth read?
Answer: -67.3% (active)

Question: For `Oc1[nH]c2cc(Cl)ccc2c1/C=c1/ccc2c(c1)N=C(c1cc(F)cc(F)c1)N=2`, which growth is on record?
Answer: -9.98% (active)

Question: Which growth does the source give for `Cc1ccc(C)c(/C=C2\CN(C(=O)OC(C)(C)C)C/C(=C\c3cc(C)ccc3C)C2=O)c1` here?
Answer: 10.7% (inactive)

Question: Which growth does the source give for `Cn1c([N+](=O)[O-])cnc1/C=C1\Oc2ccc(Br)cc2C1=O` here?
Answer: -12% (active)

Question: For `COCCNC(C)=O`, which growth is on record?
Answer: 107% (inactive)

Question: With `c1ccc(-c2nn(-c3ccccc3)[n+](-c3ccccc3-c3ccccc3)n2)cc1` as the compound, how does the growth read?
Answer: -31.4% (active)

Question: Which growth does the source give for `CCOc1cccc(/C=N/NC(=O)C(=O)Nc2cccc(C(F)(F)F)c2)c1O` here?
Answer: 11.2% (inactive)

Question: For `CNCCOc1nc2c3cnccc3cc(-c3cc(OC)c(OC)c(OC)c3)c2c2ccncc12`, which growth is on record?
Answer: -25.8% (active)

Question: With `c1ccc(-c2cccc(-c3ccccn3)n2)nc1` as the compound, how does the growth read?
Answer: -16.9% (active)

Question: How did the growth turn out when `c1cnc2[nH]cc(-c3nc(-c4ccsc4)cs3)c2c1` was run?
Answer: 104% (inactive)
